Source: PubChem BioAssay (National Center for Advancing Translational Sciences (NCATS))
Pf growth 96h = P. falciparum growth inhibition at 96 hour, primary screen for plastid delayed-death inhibitors; P. falciparum luciferase reporter growth, 96 h; Potency, µM (highest dose often 28.7 µM), for the others: top-dose activity change, negative = inhibition, hits mostly inhibitors; 6.9% of 320,000 active; also: % is scaled to controls: 0 for no effect and ±100 for the full control effect
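Delayed-death screen, second-generation endpoint: infected erythrocytes, 2% hematocrit, 0.05% parasitemia final; 96 hours at 37 C, 5% CO2; luciferase detection reagent; luminescence decrease equals reduced growth.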
SARS PLP yeast = blocks SARS-CoV papain-like protease in a yeast assay. 0.19% of 330,000 active. S. cerevisiae expressing SARS-CoV PLpro, growth rescue. AID 485353. Potency, µM (titrated, usually from 32.9 µM), inactives show top-dose activity, positive = growth rescue, hits mostly activators; calls by dose curve; also: 0% is about no effect; nearly all actives have a fitted effect of over 55% in size
NS1 function inh = blocks influenza NS1 protein function; Potency, µM (top dose mostly 46.1 µM), inactives show at the highest dose activity, positive = more growth; 0.4% of 270,000 active; AID 2326; calls by dose curve; also: actives are rising curves; nearly all actives have a fitted effect of over 50% in size
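In this qHTS, NS1 from influenza A is expressed in budding yeast, where it slows growth. Cells are switched from glucose to 2% galactose medium (pH 6.0, -URA), treated with compound, and growth recovery is read at OD600.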
Pf growth 48h = inhibits P. falciparum growth in the first generation, 48 h. Potency, µM (series often up to 28.7 µM), inactives show at the highest dose activity change, negative = inhibition, most hits filed as inhibitors. 5.9% of 310,000 active. AID 504832. P. falciparum luciferase growth in erythrocytes, 48 h; also: % is scaled to controls: 0 for no effect and ±100 for the full control effect
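Firefly luciferase activity from engineered P. falciparum reports growth; inhibitors lower the luminescent signal. Cultures contained 2% hematocrit erythrocytes at 0.1% final parasitemia.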
Numbers without * were called inactive; u = inconclusive; x = no result given. Only some compounds are listed: those with a hit (about 10% of all), similar ones and a draw of the others. Unless noted, calls follow the shape of the dose curve; as a rule, active = well fitted inhibition curve with a large enough effect; inconclusive = small, poorly fitted or top-dose-only effect, or another doubt; inactive = no such curve, though single readings can be large or run the other way. Potency is read from the fitted curve at half-maximal effect.

SMILES	Pf growth 96h	SARS PLP yeast	NS1 function inh	Pf growth 48h
O=C(Cc1ccc(Cl)cc1)NCCS(=O)c1ccc(Cl)cc1 (configuration not stated)	1.17µM*	-1.0%	-11.1%	7.9%
CCCNC(=O)c1c(NC(=O)C2COc3ccccc3O2)sc2c1CCCC2 (configuration not stated)	10.4µM*	6.0%	6.2%	4.6%
CCC(=O)N1CCc2cc(S(=O)(=O)NCCN3CCC(C)CC3)ccc21	1.65µM*	8.1%	u	x
O=C(Nc1nc2ccccc2[nH]1)c1cc(F)cc(F)c1	-5.2%	-9.7%	-6.8%	-32.6%
O=C(N/N=C/c1ccccc1O)C1CC(=O)N(c2ccc(Cl)cc2)C1 (configuration not stated)	77.3%	3.3%	3.2%	11.7µM*
CCN1CCN(C2=NC(=O)/C(=C/c3ccc(C)o3)S2)CC1	13.1µM*	-1.4%	-0.3%	-2.4%
O=C(Cc1cccc([N+](=O)[O-])c1)Nc1ccc(C(=O)N2CCCCC2)cc1	x	2.6%	x	x
c1ccc2c(c1)C(=Nn1cnnc1)c1ccccc1-2	11.7µM*	-0.3%	-36.0%	2.8%
CCC(=O)N(Cc1c(C)nn(-c2ccccc2)c1Cl)c1ccc(Cl)cc1	3.2%	u	-26.9%	10.4µM*
CCN1CCN(CCNC(=O)c2ccc3c(c2)N(Cc2ccc(F)cc2)C(=O)c2ccccc2S3=O)CC1 (configuration not stated)	10.5%	2.3%	0.3%	10.4µM*
O=C(NC(=S)N1CCCCC1)c1csc([N+](=O)[O-])c1	5.22µM*	0.8%	3.0%	14.7µM*
CCCCc1cn([C@@H](CCCCNC(=O)OC(C)(C)C)C(=O)N2CCN(C(=O)OC(C)(C)C)CC2)nn1	10.4µM*	1.0%	-1.8%	14.7µM*
Cc1sc2nc(-c3ccccc3)[nH]c(=O)c2c1-c1ccccc1	15.7%	13.9%	-3.0%	16.8%
COc1ccc(N2C(=O)CC(c3ccc(OC(C)C)cc3)C2=O)cc1 (configuration not stated)	7.38µM*	-1.2%	2.5%	x
CC(C)c1ccc(-c2nn(-c3ccccc3)cc2C(=O)NCC2CCCO2)cc1 (configuration not stated)	u	-5.9%	x	u
Cc1cc(N/N=C/c2ccc(O)cc2)nc(NS(=O)(=O)c2ccccc2)n1	17.6%	-3.3%	8.6%	2.1%
CC1(C)NC(=O)N(CC(=O)OCC(=O)N2CCN(S(=O)(=O)c3ccccc3)CC2)C1=O	14.6%	-0.1%	x	-18.9%
COc1ccc(C(=O)Nc2cccc(-c3nc4ncccc4o3)c2C)cc1OC	3.7µM*	19.6%	4.1%	1.3%
O=C(O)CCCSc1nc2ccccc2s1	x	x	0.0%	x
Clc1cccc(C[n+]2cc(-c3ccccc3)n3c2CCC3)c1	0.185µM*	17.1%	8.4%	2.08µM*
Nc1ccc(C(=O)OCC(=O)Nc2ccc([N+](=O)[O-])cc2C(F)(F)F)cc1	-16.8%	15.2%	5.1%	21.5%
N#Cc1c(Nc2ccccc2)c(C=NCCN2CCOCC2)c[nH]c1=O	9.28µM*	-3.1%	0.7%	4.1%
COc1ccccc1NC(=O)CSc1nnc(C)s1	-0.1%	6.7%	3.4%	12.0%
O=C(NCCOC(=O)c1ccc(S(=O)(=O)N2CCOCC2)cc1)c1cccnc1	2.33µM*	2.8%	-7.7%	1.4%
COc1ccc(-n2nnnc2SCC(=O)Nc2ccccc2N2CCOCC2)cc1	13.2%	-0.6%	-4.7%	u
SMILES	Pf growth 96h	SARS PLP yeast	NS1 function inh	Pf growth 48h
CC(C)N(Cc1ccccc1)C(=O)COC(=O)c1ccc(S(=O)(=O)N2CCOCC2)cc1	x	4.8%	x	x
Cc1ccc(Cl)cc1NC(=O)C1CCCN(S(C)(=O)=O)C1 (configuration not stated)	10.4µM*	-0.1%	20.9%	12.8%
Cc1ccc(F)cc1NC(=O)COC(=O)COc1ccc(C#N)cc1	44.5%	-3.0%	x	-1.7%
CC(C)(C)C(=O)N1CCn2c1nc1ccccc12	2.62µM*	0.1%	-0.5%	7.1%
COc1ccc(-c2nc(C)c(C(C)=O)n2O)cc1	4.65µM*	-9.5%	-12.6%	10.3%
Cc1cc(=O)n(C(C)(C)C)c(=O)n1Cc1ccccc1	13.2%	-0.5%	1.1%	19.5%
CCc1cccc(Nc2cc(C)nc3nc(C)nn23)c1	8.28µM*	12.3%	-12.0%	5.22µM*
CCCCCCCCCC[n+]1cccc(C(=O)N(CC)CC)c1	3.7µM*	-16.5%	1.6%	3.7µM*
Cc1ccc(NC(=O)CNc2ccc(OC(C)C)cc2)c(C)c1	13.1µM*	1.0%	-35.9%	u
CCOC(=O)c1c(S(=O)(=O)N2CCCC(C(=O)Nc3ccc(C)cn3)C2)c(C)n(C)c1C (configuration not stated)	16.6%	1.4%	6.0%	13.1µM*
CCN(C(=O)c1cc2c(=O)n3ccccc3nc2n1CCCOC)C1CCCCC1	14.7µM*	10.0%	7.7%	11.7µM*
CN(C)/C=C1/OC(=O)C(C#N)=C1c1ccc(Cl)cc1	0.5%	3.7%	-1.9%	8.8%
Cc1ccc(C2=Nn3c(COc4ccc(Cl)cc4)nnc3SC2CC(=O)O)cc1 (configuration not stated)	36.8%	7.0%	u	32.8%
CCOC(=O)N1CCC(NC(=O)c2cc(C(=O)Nc3cccc(OC)c3)ccc2CO)CC1	x	5.3%	-5.0%	x
CC(C)(C)OC(=O)N1CCN(C(=O)c2[nH]cnc2C(=O)NCc2ccccc2)CC1	-35.8%	-0.5%	x	5.0%
Cc1cc(C)c(NC(=O)CN(C2CCCCC2)C2CCCCC2)c(C)c1	x	-5.0%	-1.3%	u
CC[C@H]1OC(=O)[C@H](C)[C@@H](O[C@H]2C[C@@](C)(OC)[C@@H](O)[C@H](C)O2)[C@H](C)[C@@H](O[C@@H]2O[C@H](C)C[C@H](N(C)C)[C@H]2O)[C@](C)(O)C[C@@H](C)C(=NOCOCCOC)[C@H](C)[C@@H](O)[C@]1(C)O	u	-0.9%	-36.2%	-9.1%
C/C(CC1CC2=C(CC1(C)C)C(C)(C)CCC2)=N\NC(N)=S (configuration not stated)	1.04µM*	11.2µM*	-70.8%	x
COc1ccc(C(=O)N/C(=C\c2cn(C)c3ccccc23)C(=O)NCCCN2CCOCC2)cc1	u	x	3.7%	u
O=C(NCc1ccccc1Cl)C1CCN(S(=O)(=O)c2ccc(-n3cnnn3)cc2)CC1	21.1%	-2.9%	0.5%	11.6%
Nn1c(SCc2ccccn2)nncc1=O	11.7µM*	-0.3%	5.0%	18.2%
C#CCOC(=O)c1cc(Cl)c(=O)n(Cc2ccc(Cl)cc2Cl)c1	-23.4%	-2.0%	-2.6%	u
O=C(COC(=O)CNC(=O)c1ccccc1)Nc1ccc(S(=O)(=O)N2CCOCC2)cc1	0.0%	0.2%	x	1.7%
COc1cc(C(=O)NC2CCCc3ccccc32)ccc1OCC(=O)Nc1ccc(F)cc1 (configuration not stated)	13.1µM*	-11.9%	-4.4%	u
